Measured values published in PubChem BioAssay (NCI).
About 83,000 compounds went through this panel and 20% of them were active in at least one assay; those are over-represented in the sample as a whole.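 Percent growth is the endpoint: 0 to 100 indicates growth inhibition (40 means 60% inhibition), 0 means no net growth, and negative values indicate cell death.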 The source made the active and inactive calls. How the source made its calls: active means growth percent below 10; inactive means the rest.

Tests used:
Test in all cases: NCI-60 one-dose screen, 48 h (100 = growth as untreated, 0 = no growth, -100 = all killed)
DU-145 prostate = conditions: 10 µM unless noted
K-562 leukemia = conditions: 10 µM unless noted
RXF 393 renal = conditions: 10 µM unless noted
UACC-257 melanoma = conditions: 10 µM unless noted
HT29 colon = conditions: 10 µM unless noted
SNB-75 CNS = conditions: 10 µM unless noted
PC-3 prostate = conditions: 10 µM unless noted
SK-MEL-5 melanoma = conditions: 10 µM unless noted
UACC-62 melanoma = conditions: 10 µM unless noted
SK-MEL-2 melanoma = conditions: 10 µM unless noted
ACHN renal = conditions: 10 µM unless noted
A498 renal = conditions: 10 µM unless noted
HL-60(TB) leukemia = conditions: 10 µM unless noted
MOLT-4 leukemia = conditions: 10 µM
OVCAR-8 ovarian = conditions: 10 µM unless noted
OVCAR-5 ovarian = conditions: 10 µM unless noted
HS 578T breast = conditions: 10 µM unless noted
NCI/ADR-RES ovarian = conditions: 10 µM unless noted
T-47D breast = conditions: 10 µM unless noted
A549/ATCC NSCLC = conditions: 10 µM unless noted

Measured: growth

Nc1ncnc2c1c(C(=O)NO)cn2C1OC(CO)C(O)C1O (stereo not drawn)
inactive: OVCAR-5 ovarian 16.5%
active: DU-145 prostate -32.1% | K-562 leukemia -3.31% | RXF 393 renal -26.9% | UACC-257 melanoma -48% | HT29 colon 7.07% | SNB-75 CNS 4.46% | PC-3 prostate -20.9% | SK-MEL-5 melanoma -93% | UACC-62 melanoma -86.1% | SK-MEL-2 melanoma -18.7% | ACHN renal -15.4% | A498 renal -30.1% | HL-60(TB) leukemia -43% | MOLT-4 leukemia -32.9% | OVCAR-8 ovarian -20.2% | HS 578T breast -7.9% | NCI/ADR-RES ovarian 2.24% | T-47D breast -11.1%

O=C1NC2(CCNCC2)Nc2ccccc21
inactive: A549/ATCC NSCLC 69.1% | DU-145 prostate 108% | RXF 393 renal 111% | UACC-257 melanoma 85.7% | HT29 colon 98.2% | SNB-75 CNS 82.8% | PC-3 prostate 88.5% | SK-MEL-5 melanoma 114% | UACC-62 melanoma 96.1% | SK-MEL-2 melanoma 98.1% | ACHN renal 110% | A498 renal 95.5% | HL-60(TB) leukemia 95.6% | MOLT-4 leukemia 84.7% | OVCAR-8 ovarian 84.4% | OVCAR-5 ovarian 115% | HS 578T breast 102% | NCI/ADR-RES ovarian 109% | T-47D breast 109%

COc1cc(C2(C#N)CCN(C)CC2)cc(OC)c1OC
inactive: A549/ATCC NSCLC 88.8% | DU-145 prostate 113% | K-562 leukemia 97.5% | RXF 393 renal 114% | UACC-257 melanoma 108% | HT29 colon 101% | SNB-75 CNS 84.9% | PC-3 prostate 97.5% | SK-MEL-5 melanoma 107% | UACC-62 melanoma 94.3% | SK-MEL-2 melanoma 109% | ACHN renal 98.5% | A498 renal 88.4% | HL-60(TB) leukemia 95% | MOLT-4 leukemia 83.3% | OVCAR-8 ovarian 101% | OVCAR-5 ovarian 97.5% | HS 578T breast 100% | NCI/ADR-RES ovarian 104% | T-47D breast 98.1%
